Measured values: the supplement of paper PMC10338343
± gives the standard deviation.

system: MILI (PIWIL2) piRISC loaded with piRNA #1 (26 nt); test: pre-steady-state target cleavage rate (min^-1); guide: piRNA #1 5'p-UGAGGUAGUAGGUUGUAUAGUAUCCA; MIWI and MILI are mouse PIWI proteins and EfPiwi is from a freshwater sponge; tags in brackets are library labels; higher = faster piRNA-guided slicing of the target; conditions: auxiliary factor: 500 nM mouse GTSF1
How it was run: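 Cleave-'n-Seq reactions paired 0.1 nM transcribed, DNA-blocked target RNA library with 1 nM active affinity-purified piRISC holding one synthetic guide, plus or minus 500 nM GTSF1 partner protein, in HEPES–potassium acetate buffer at 33 °C for 0–8 or 0–960 min. After sequencing of uncleaved targets and normalisation to depth and weakly complementary targets, the pre-steady-state cleavage rate was taken from a burst-and-steady-state fit. Three trials were pooled, and k3 was capped at 0.0001 min^-1.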

| Sequence | pre-steady-state target cleavage rate |
| --- | --- |
| GGAGACCUAUGAUAUGUACCUACUACGAGA [g5:g13:cont:t1A] | < 0.0001 |
| GGAGACCUAUCUAUACAACCUACUAGCUCA | 0.0827 ± 0.014 |
| GGAGACCUAUGAAUACAACCUACUACCUACA | 0.00696 ± 0.0027 |
| GGAGACCUAUGAAUAGAACCUACUACCUCA | 0.00534 ± 0.0016 |
| GGAGACCUAACUAUACAAGCUACUUCCUCA | 0.144 ± 0.024 |
| GGAGACCUAUGAUAUGUUCCUACUACCUCG [g2:g12:cont:t1G] | < 0.0001 |
| GGAGACCUAUCUAUACAACCUACUACAUCA | 0.051 ± 0.0067 |
| GGAGACCUAUCAAUACAACGUACUACCUCA | 0.00874 ± 0.0028 |
| GGAGACCUUACGAUACAACCUACUACCUCA | 0.152 ± 0.017 |
| GGAGACCAUUCUAUACAAGCUACUACCUCA | 0.254 ± 0.018 |
| GGAGACCUAACUAAACAAGCUACUACCUCA | 0.15 ± 0.02 |
| GGAGACCUUUGUAUACAACCUACUACCUCA | 0.0347 ± 0.0065 |
| GGAGACCAUACAAUACAACCUAGUACCUCA | 0.0587 ± 0.011 |
| GGAGACCUAUGAAUACAACCUAACUACCUCA | 0.00316 ± 0.0021 |
| GGAGACCUAUGAAUACAACCUACGUACCUCA | 0.00396 ± 0.0023 |
| GGAGACCUAUGAUUGACAACCUACUACCUCA | 0.00768 ± 0.0032 |
| GGAGACCUAUCCAUACAACCUACUACCUCA | 0.0836 ± 0.016 |
| GGAGACCUAUGAUAUCAACCUACCUACCUCA | 0.00604 ± 0.0032 |
| GGAGACCUAUGAUUACAACCUACUAUCCUCA | 0.00664 ± 0.0027 |
| GGAGACCAUACUAAACAACCUACAACCUCA | 0.117 ± 0.016 |

| Sequence | pre-steady-state target cleavage rate |
| --- | --- |
| GGAGACCUAUGAUAACAACCUACUACCUCCA | 0.00565 ± 0.0022 |
| GGAGACCUAACCUAUACAACCUACUACCUCA | 0.107 ± 0.056 |
| GGAGACCUUAGUAUACAACGUACUACCUCA | 0.0124 ± 0.0037 |
| GGAGACCUUACUAACAACCUACUACCUCA | 0.0824 ± 0.016 |
| GGAGACCUAUCUAUACAACGUACUAGCUCA | 0.00553 ± 0.0029 |
| GGAGACCUAUGAAUACCACCUACUACCUCA | 0.00372 ± 0.0036 |
| GGAGACCUAUGAUAAUCAACCUACUACCUCA | 0.00294 ± 0.0029 |
| GGAGACGUUACUUUACAACCUACUACCUCA | 0.141 ± 0.01 |
| GGAGACCUAUGAUAUGUUCCUACUACCAUCA | < 0.0001 |
| GGAGACCUAUCUAUACAACCUACUCCCUCA | 0.0608 ± 0.0097 |
| GGAGACCUAUCAAUACAACCUACAACCUCA | 0.0677 ± 0.015 |
| GGAGACGAUACUAUACAUGGUACUACCUCA | 0.00601 ± 0.0019 |
| GGAGACCAUAAUAUACAACCUACUACCUCA | 0.0982 ± 0.013 |
| GGAGACCUAUCUAUACAACCUACCUACCUCA | 0.0519 ± 0.0097 |
| GGAGACCUAUCUAUACAGCCUACUACCUCA | 0.0315 ± 0.006 |
| GGAGACCUAUGAUUACAACCUACUAGCUCA | 0.00322 ± 0.0026 |
| GGAGACCAUACUAUACCACCUACUACCUCA | 0.157 ± 0.013 |
| GGAGACCUAUGAAUACAACCUAGCUACCUCA | 0.00489 ± 0.0025 |
| GGAGACGAAACUAUACAACCUACAACCUCA | 0.133 ± 0.031 |
